test: EMT-state selective cytotoxicity in co-culture – imaging, PC-3E GFP, TEM4-18 mCherry, primary screen (AID 1345086); conditions: PC-3E GFP / TEM4-18 mCherry co-culture, imaging cell counts; measured here: epithelial PC-3E GFP cell survival; at 1 µM;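 note: cells exposed to compound for 72 h before imaging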

| SMILES | normalised cell number |
| --- | --- |
| CN1C2CC(=O)CC1[C@H](O)C2 (some centres not stated) | 1.25 |
| c1ccc(S[C@@H]2OC3COC(c4ccccc4)OC3[C@H]3NC32)cc1 (some centres not stated) | 1.08 |
| Cc1ncc(C[n+]2csc(CCO)c2C)c(=O)[nH]1 | 1.27 |
| Nc1ccc(-c2ccccc2)cc1 | 0.96 |
| C[CH2][Hg+].O=C([O-])c1ccccc1[S-].[Na+] | 0.18 |
| C[C@@H]1CC[C@@]2(NC1)OC1CC3C4CC=C5C[C@@H](O)CC[C@]5(C)C4CC[C@]3(C)C1[C@@H]2C (some centres not stated) | 1.11 |
| C[C@@H]1C(=O)OC2[C@H](O)C34[C@@H]5OC(=O)[C@@]3(OC3OC(=O)[C@H](O)[C@@]34[C@H](C(C)(C)C)[C@H]5O)[C@]21O (some centres not stated) | 0.86 |
| COc1cc(O)c2c(=O)oc3cc(O)cc(C)c3c2c1 | 1.19 |
| C[C@]12CCC(=O)C=C1CCC1C2CC[C@@]2(C)C1CC[C@H]2O (some centres not stated) | 0.92 |
| C[C@@H]1CC[C@H]2[C@@H](C)C(=O)O[C@@H]3O[C@]4(C)CC[C@@H]1[C@]32OO4 | 0.97 |
| CC[C@H](C)/C=C(C)/C=C/C1=CC2=C(Cl)C(=O)[C@](C)(OC(C)=O)C(=O)C2=CO1 | 0.96 |

same assay, conditions: PC-3E GFP / TEM4-18 mCherry co-culture, imaging cell counts; measured here: mesenchymal TEM4-18 mCherry cell survival; at 1 µM

| SMILES | normalised cell number |
| --- | --- |
| COc1cc([C@@H]2c3cc4c(cc3[C@H](OC(C)=O)C3COC(=O)[C@@H]32)OCO4)cc(OC)c1OC (some centres not stated) | 0.16 |
| COc1cc(=O)oc(/C=C/C=C/C=C/C(C)=C/[C@@]2(C)O[C@@H](C)[C@@](C)(O)[C@@H]2O)c1C | 0.85 |
| CN1CC[C@@]2(C)c3cc(O)ccc3N(C)[C@@H]12 | 1.05 |
| C[C@]12C=CC(=O)C=C1CCC1C2CC[C@]2(C)C(=O)CCC12 (some centres not stated) | 1.12 |
| CC[C@H](c1cccc(O)c1)[C@@H](C)CN(C)C | 0.96 |
| CC(C)=CCC[C@H](C)[C@H]1CC[C@]2(C)C[C@H]3[C@@H](C(=O)C[C@@]3(C)O)/C(C=O)=C\C[C@@H]12 | 0.8 |
| O=C(O)COc1ccc(O)cc1 | 1.15 |
| Fc1ccc(C2CCNCC2COc2ccccc2)cc1 (configuration not stated) | 1.05 |
| CC1(C)CC(=O)C(Cl)C(=O)C1 | 1.05 |
| COc1cc2c(c3oc4cccc(O)c4c(=O)c13)[C@@H]1C=CO[C@@H]1O2 | 0.98 |
| O=C1NCC[C@@H]1O | 1.03 |
| CCN1C[C@]2(OC(=O)c3ccccc3NC(C)=O)CCC(OC)[C@]34C1[C@@H](CC23)[C@@]1(O)CC(OC)[C@H]2CC4C1(O)[C@H]2OC (some centres not stated) | 0.93 |
| C[C@]12CC[C@H](O)C[C@H]1CCC1C2CC[C@]2(C)[C@@H](C3=CC(=O)OC3)[C@@H](O)C[C@]12O (some centres not stated) | 0.35 |
| C[N+]12CC(C[C@H]1c1cccnc1)C2 | 1.16 |
| CN1C[C@H](C(=O)N[C@]2(C)O[C@@]3(O)C4CCCN4C(=O)[C@H](Cc4ccccc4)N3C2=O)C=C2c3cccc4[nH]cc(c34)C[C@H]21 (some centres not stated) | 1 |
| CN1C2CC(=O)CC1[C@H](O)C2 (some centres not stated) | 1.01 |
| c1ccc(S[C@@H]2OC3COC(c4ccccc4)OC3[C@H]3NC32)cc1 (some centres not stated) | 1.06 |
| Cc1ncc(C[n+]2csc(CCO)c2C)c(=O)[nH]1 | 1.03 |
| Nc1ccc(-c2ccccc2)cc1 | 1.03 |
| C[CH2][Hg+].O=C([O-])c1ccccc1[S-].[Na+] | 0.06 |
| C[C@@H]1CC[C@@]2(NC1)OC1CC3C4CC=C5C[C@@H](O)CC[C@]5(C)C4CC[C@]3(C)C1[C@@H]2C (some centres not stated) | 1.13 |
| C[C@@H]1C(=O)OC2[C@H](O)C34[C@@H]5OC(=O)[C@@]3(OC3OC(=O)[C@H](O)[C@@]34[C@H](C(C)(C)C)[C@H]5O)[C@]21O (some centres not stated) | 0.93 |
| COc1cc(O)c2c(=O)oc3cc(O)cc(C)c3c2c1 | 1.07 |
| C[C@]12CCC(=O)C=C1CCC1C2CC[C@@]2(C)C1CC[C@H]2O (some centres not stated) | 1.08 |
| C[C@@H]1CC[C@H]2[C@@H](C)C(=O)O[C@@H]3O[C@]4(C)CC[C@@H]1[C@]32OO4 | 1.03 |
| CC[C@H](C)/C=C(C)/C=C/C1=CC2=C(Cl)C(=O)[C@](C)(OC(C)=O)C(=O)C2=CO1 | 0.96 |
